From publication PMC4336329 (PLoS ONE, 2015)
Screen size: about 310,000 compounds; about 14,000 (4.5%) showed an effect of 50% or more. Effects have a minus sign here. For the sample, strong results were picked, then their nearest neighbours and some compounds at random.

molecular target: human ether-à-go-go-related gene (hERG) potassium channel (human, UniProt Q12809); test: primary screen, population patch clamp on CHO cells stably expressing hERG; higher = less effect of the substance
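Further: peak tail current of the secondary pulse compared with the same well before compound.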

Chain of human ether-à-go-go-related gene (hERG) potassium channel (Q12809 whole entry, looked up): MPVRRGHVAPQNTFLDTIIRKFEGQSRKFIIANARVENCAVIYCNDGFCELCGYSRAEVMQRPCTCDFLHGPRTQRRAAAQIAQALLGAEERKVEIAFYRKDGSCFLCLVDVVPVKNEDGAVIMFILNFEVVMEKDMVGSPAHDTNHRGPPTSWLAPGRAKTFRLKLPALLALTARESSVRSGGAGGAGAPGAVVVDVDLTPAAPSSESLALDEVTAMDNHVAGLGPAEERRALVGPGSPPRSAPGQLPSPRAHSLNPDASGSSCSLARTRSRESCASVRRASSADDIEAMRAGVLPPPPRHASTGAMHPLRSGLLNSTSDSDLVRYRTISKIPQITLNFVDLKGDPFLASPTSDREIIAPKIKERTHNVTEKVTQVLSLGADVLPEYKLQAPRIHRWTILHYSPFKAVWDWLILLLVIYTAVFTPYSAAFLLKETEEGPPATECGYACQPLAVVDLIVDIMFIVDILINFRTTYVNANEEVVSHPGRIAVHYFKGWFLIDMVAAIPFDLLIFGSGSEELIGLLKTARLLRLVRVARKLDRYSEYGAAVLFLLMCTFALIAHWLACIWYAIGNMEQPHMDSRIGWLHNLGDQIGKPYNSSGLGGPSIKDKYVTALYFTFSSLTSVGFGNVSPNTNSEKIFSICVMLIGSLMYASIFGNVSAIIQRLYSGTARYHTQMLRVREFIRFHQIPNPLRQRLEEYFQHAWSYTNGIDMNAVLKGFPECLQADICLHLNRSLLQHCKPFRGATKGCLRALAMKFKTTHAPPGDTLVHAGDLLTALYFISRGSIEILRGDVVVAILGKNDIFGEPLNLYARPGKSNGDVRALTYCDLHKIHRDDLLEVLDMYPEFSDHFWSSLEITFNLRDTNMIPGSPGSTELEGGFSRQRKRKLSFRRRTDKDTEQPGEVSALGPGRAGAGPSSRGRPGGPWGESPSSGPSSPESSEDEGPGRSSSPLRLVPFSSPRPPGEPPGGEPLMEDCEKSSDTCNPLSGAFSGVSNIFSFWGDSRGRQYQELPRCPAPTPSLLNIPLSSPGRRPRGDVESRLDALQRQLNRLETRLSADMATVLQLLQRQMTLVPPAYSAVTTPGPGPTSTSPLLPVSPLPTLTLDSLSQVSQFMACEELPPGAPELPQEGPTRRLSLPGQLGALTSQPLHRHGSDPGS

| Structure (SMILES) | hERG current change (%, negative = inhibition) at 10uM |
| --- | --- |
| N#C/C(=C\c1c(N2CCN(Cc3ccccc3)CC2)nc2ccccn2c1=O)S(=O)(=O)c1ccccc1 | 0.944% |
| COc1ccc(N2C(=O)CC(N3CCN(c4nc5ccccc5s4)CC3)C2=O)cc1 (stereo not drawn) | -30.9% |
| C/C(=N\NC(=O)c1cc(-c2ccc(O)cc2)nc2ccccc12)c1cccnc1 | 11.7% |
| O=C(Nc1ccccn1)C1CCN(S(=O)(=O)c2ccc3c(c2)OCCO3)CC1 | -11.5% |
| CCCCn1c(SCC(=O)Nc2nnc(C)s2)nc2c1c(=O)n(C)c(=O)n2C | -12.4% |
| CC1CCCN(C(=O)Nc2cccc(NC(=O)N3CCCC(C)C3C)c2)C1C (stereo not drawn) | 0.168% |
| COc1cc(CC(=O)N/N=C/c2ccccc2)c([N+](=O)[O-])cc1OC | 0.219% |
| CC(=O)c1cccc(NC(=O)c2ccc3c(c2)C(=O)N(Cc2cccnc2)C3=O)c1 | -9.85% |
| C=C(C)Cn1c(SCCN2CCOCC2)nc2c1c(=O)[nH]c(=O)n2C | -4.61% |
| CCOC(=O)C1CCCN(Cc2ccc(OC)cc2OC)C1 (stereo not drawn) | -52.7% |
| C=CCn1c(C)cc(-c2csc(NC(=O)CCc3nc4ccccc4c(=O)[nH]3)n2)c1C | -23.8% |
| O=C(Nc1ccc(N2CCN(C(=O)c3cccs3)CC2)cc1)c1ccc([N+](=O)[O-])o1 | -25.5% |
| COC(=O)COc1ccc(C2Nc3c(Cl)ccc(C(=O)O)c3C3C=CCC32)cc1 (stereo not drawn) | 12.9% |
| O=C(c1ccc(OC2CCN(CCc3ccccc3)CC2)cc1)N1CCCC(O)C1 (stereo not drawn) | -2.05% |
| Cc1nnc2ccc(N3CCCCC3)nn12 | 6.15% |
| CCOc1ccc(/C=N/NC(=O)c2ccc(F)cc2)cc1CN1CC2CC(C1)c1cccc(=O)n1C2 (stereo not drawn) | -53.3% |
| COC(=O)CCCC1=CC2=CC(=O)C(C)(OC(=O)c3cccs3)C(=O)C2=CN1CCc1c[nH]c2ccccc12 (stereo not drawn) | 15% |
| O=C1NC(=O)C(=Cc2ccc(N3CCOCC3)cc2)C(=O)N1 | 12.9% |
| Cc1cccc(N2CCN(C(=O)Cn3cnc4c3c(=O)n(C)c(=O)n4C)CC2)c1C | -26% |
| Cc1cccc(OCC(=O)Nc2nnc(-c3ccco3)s2)c1 | -1.94% |
| CC1CCCCN1Cc1c(O)ccc2c(=O)c(-c3nc4ccccc4s3)c(N)oc12 (stereo not drawn) | -60.6% |
| O=C(CN1CCN(c2ccc(Cl)cc2)CC1)Nc1ccc(F)c(F)c1 | -18.7% |

| Structure (SMILES) | hERG current change (%, negative = inhibition) at 10uM |
| --- | --- |
| C=CCn1nc([N+](=O)[O-])nc1Sc1cccc2cccnc12 | -2.55% |
| CCC1C(=O)NCCN1C(=O)CCc1nnc(CCc2ccc(OC)cc2)o1 (stereo not drawn) | 21.9% |
| CCn1c(SCC(=O)N2CCN(c3ccccc3)CC2)nc2c(c1=O)SC(C)C2 (stereo not drawn) | -48.2% |
| COc1cccc(-c2nn(-c3ccccc3)cc2CN2CCCO2)c1 | -5.81% |
| CC(CN1CCCCC1)NC(=O)c1cc(-c2ccccn2)nc2ccc(Cl)cc12 (stereo not drawn) | -21.8% |
| CC1CCCCN1C/C=C/c1ccccc1[N+](=O)[O-] (stereo not drawn) | -39% |
| C(=N\N1CCN(C2c3ccccc3-c3ccccc32)CC1)/c1cccnc1 | 2.63% |
| Cc1cc(C(=O)OCC(=O)c2cccs2)c2ccccc2n1 | 24.1% |
| Cc1ccc2c(c1)sc1nc(=O)n(-c3ccc(Cl)cc3)c(=O)n12 | 6.6% |
| Cc1ccnc(OC(C(=O)O)C(OCCc2ccccc2)(c2ccccc2)c2ccccc2)n1 (stereo not drawn) | 23.2% |
| O=C(NCCCn1ccnc1)/C(=C\c1cccnc1)NC(=O)c1ccccc1Br | 5.24% |
| O=C(COC(=O)/C=C/c1cccs1)Nc1nc(-c2ccccc2)cs1 | 12.1% |
| CCOC(=O)C1(CCCc2ccccc2)CCN(C(=O)CCC2=NNC(=O)CC2)CC1 | 11.8% |
| COc1ccc(OC)c(/C=C/C(=O)N(C)CC(=O)Nc2ccc(C)cc2)c1 | -18.3% |
| COc1ccc(S(=O)(=O)N2CCCC(C(=O)O)C2)cc1Cl (stereo not drawn) | 6.43% |
| COCCN1CCN(Cc2cn[nH]c2-c2cc3ccccc3o2)CC1 | -6.62% |
| Cc1ccc(C(=O)N/C(=C\c2cn(C)c3ccccc23)C(=O)NCCCN2CCOCC2)cc1 | 0.137% |
| COC(=O)[C@]1(CC(C)C)N[C@H](c2ccc(-c3ccc(F)cc3)cc2)[C@@H]2C(=O)N(C)C(=O)[C@@H]21.O=C(O)C(F)(F)F | -15.7% |
| CC1CCCCC1NC(=O)CN(C)S(=O)(=O)c1cccc2cccnc12 (stereo not drawn) | -0.115% |
| CCOC(=O)/C(C#N)=C\C=C1C=CN(C)C=C1 | 0.0919% |
| Cc1cccc(Cc2nnc(CCC(=O)N(C)C3CCOC3)o2)c1 (stereo not drawn) | 18.6% |
| c1ccc(N2CCN(c3nc(-c4ccccn4)nc4ccccc34)CC2)cc1 | -73.9% |

| Structure (SMILES) | hERG current change (%, negative = inhibition) at 10uM |
| --- | --- |
| Cn1c(=O)c2c(SCC(=O)NCc3ccco3)nc(CC(C)(C)C)nc2n(C)c1=O | -57.4% |
| CCCNC(=O)c1nn2cc(Br)cnc2c1Cl | -73.2% |
| c1ccc(Nc2ccccn2)nc1 | 7.19% |
| C=CCn1c(SCc2cccnc2)nnc1-c1ccncc1 | -1.49% |
| CCOC(=O)N1CCN(c2ccc(F)cc2[N+](=O)[O-])CC1 | -10.5% |
| Cc1ccccc1-n1nnnc1SCC(=O)Nc1ccc(N2CCN(C)CC2)cc1 | -35.8% |
| OCCC1CN(Cc2ccc(Oc3ncccn3)cc2)CCN1CCc1ccccc1 (stereo not drawn) | -55.2% |
| COc1ccc2c(c1OC)C(=O)OC2c1c(O)nc(SC)n(-c2ccccc2)c1=O (stereo not drawn) | -2.74% |
| CCCNC(=O)C(=O)Nc1ccc2c(c1)N(S(=O)(=O)c1cccs1)CCC2 | -33.6% |
| COc1cc(C#N)ccc1OCC(=O)Nc1cccc(S(=O)(=O)N2CCCC2)c1 | -44.4% |
| Cn1c(N2CCN(C(c3ccccc3)c3ccccc3)CC2)nc2ccccc21 | -51.7% |
| CC(C)Cc1ccc(CN2CCC(n3nccc3NC(=O)C3CCCC3)CC2)cc1 | -72.4% |
| COc1cccc(C(=O)CSc2nnnn2C)c1 | 4.88% |
| O=C(CCn1nc(-c2ccccc2)ccc1=O)N1CCN(c2ccccc2)CC1 | -11.2% |
| CCOC(=O)N1CCN(Cc2cn[nH]c2-c2ccc(-c3ccccc3)cc2)CC1 | -54.8% |
| Cc1ccccc1CSCCNC(=O)c1ccc(Cl)c(S(=O)(=O)N2CCOCC2)c1 | -42.2% |
| COc1ccc(NC(=O)NNC(=O)c2ccccc2-n2cccc2)cc1OC | 25.4% |
| CCOc1ccc(S(=O)(=O)N2CCOCC2)cc1NC(=O)CSC(=S)N1CCCC1 | -63% |
| CN(C)CCNc1nc(S(=O)(=O)c2ccccc2)c(Cl)s1 | -56.2% |
| CCN1CCCC1CNC(=O)c1cc(OC)c(OC)c(OC)c1 (stereo not drawn) | 12.8% |
| Cc1cc2c(cc1S(=O)(=O)CCC(=O)Nc1cccc(C(F)(F)F)c1)OCC(=O)N2 | -54% |
| CCOc1ccc(N2C(=O)CC(NC3CCN(C(=O)c4cccs4)CC3)C2=O)cc1 (stereo not drawn) | -24.7% |

| Structure (SMILES) | hERG current change (%, negative = inhibition) at 10uM |
| --- | --- |
| O=C(CN1CCN(Cc2ccc3c(c2)OCO3)CC1)Nc1cc(S(=O)(=O)N2CCCC2)ccc1Cl | -18.8% |
| CCCCn1c(N)c(NCc2ccccc2OC)c(=O)[nH]c1=O | 12.2% |
| CCCCCn1c(=O)c(C(=O)Nc2ccccc2N)c(O)c2ccccc21 | 21.4% |
| COc1cc(/C=N/NS(=O)(=O)c2ccc(Br)cc2)ccc1O | 1.58% |
| CN(C)CCCN(C(=O)c1ccc([N+](=O)[O-])o1)c1nc2cc3c(cc2s1)OCO3.Cl | -71.8% |
| CCCCNc1ccc(S(N)(=O)=O)cc1[N+](=O)[O-] | -0.608% |
| CCc1cccc(NC(=O)CCS(=O)(=O)c2cc3c(cc2C)NC(=O)CO3)c1 | -14.1% |
| CCCCCn1c(SCC#N)nc2cc(C(=O)NCC3CCCO3)ccc2c1=O (stereo not drawn) | -52.7% |
| Cc1ccc(CNC(=O)C2CC=CCC2C(=O)O)cc1 (stereo not drawn) | 16.3% |
| O=C(NCC(=O)N(Cc1ccccc1)C(C(=O)NC1CCCC1)c1ccncc1)c1ccco1 (stereo not drawn) | 5.71% |
| CCN(CC)C(=O)c1[nH]cnc1C(=O)Nc1ccon1 | 0.396% |
| CCOc1cc(CNCc2ccccc2)ccc1OCc1ccc(Cl)cc1.Cl | -33.1% |
| O=C(NC1CCCCCC1)c1ccc2c(=O)n3c(nc2c1)CCCCC3 | -51% |
| O=C(CN1CCN(S(=O)(=O)c2cc(Cl)ccc2Cl)CC1)Nc1ccc2c(c1)OCCO2 | -23.2% |
| O=c1[nH]c2ccccc2c(O)c1-[n+]1ccccc1.[Cl-] | 22.5% |
| O=C(Nc1ccccn1)C1COc2ccccc2O1 (stereo not drawn) | 16.1% |
| CC(=O)N1CCN(C2=Nc3cccc4cccc2c34)CC1 | -46% |
| COc1nnc(-c2ccc(C)c(S(=O)(=O)NC(C)C)c2)c2ccccc12 | -52.8% |
| S=C(c1c[nH]c2ccccc12)N1CCCC1 | 9.74% |
| CC(NCc1ccc(Cl)c(Cl)c1)C(O)c1ccccc1.Cl (stereo not drawn) | -0.311% |
| N=c1c(C(=O)NC2CCCCC2)cc2c(=O)n3ccccc3nc2n1Cc1ccco1 | -77% |
